The experiment has as its system VDR:RXRa (NR concentration 270 nM, RXRa partner concentration 90 nM). Kind of experiment: PBM binding z-score (relative to random genomic background probes); higher = stronger binding; sequences stand for … in GC…GCGATTGACAGCGTAGAATGAAGG
The procedure:
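Protein-binding microarray (Agilent 4x180K custom design, double-stranded 60-nt probes: 5' GC cap, 34-nt variable region, 24-nt constant primer region; full probe sequence given). Purified or IVT nuclear receptor:RXRα heterodimers (3:1 NR:RXRα, mostly 270:90 nM) or homodimers were incubated for 1 h in PBS with 2% milk and no ligand, then detected with Alexa488 antibodies. Fluorescence from o1-orientation probes (~5 replicates averaged) was converted to z-scores against 500 random hg19 background probes. Variable regions are seed direct-repeat (DR0–DR5) sites, all their single-nucleotide variants and half-site ablations.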
Sequence GCTGCTAGGTCAACTGATGGTAAGCTAAAGCTCG returned a PBM binding z-score of 1.23.
The sequence AATACAGGGTCACTAGGCCAGAGTTGGTACGAAT registered a PBM binding z-score of 4.26.
For the sequence TAGCCTAGGTCATTCAGGGTCCAGTATAGAAAGC, the PBM binding z-score was 4.41.
The result for ACAGACAGGTGATGAAGGTAACTAAGGCTATCAT reads 0.295; that for CTTCCAAGGTGAACAAGGTCGTTGATTACTATTC, 6.21.
Take CGTCAAAGTTCAGGGTAACGTAACAGAAAGCAGC: the PBM binding z-score worked out at 2.8.
Sequence CCTTACGAGTCACTCCAGGTTATAGCATCGGAGT displayed a PBM binding z-score of 1.24.
For CAGCCTAGGTTAGGGCCAGTATAGGAGGAACGTT the value was -0.611; for GCGACTGGGGCATAAGCAGGTTACCATAACTTAA, -0.0344.
The result for TCGAGTAGGTTAGGTGCATTCAGAATGGCGTCGA reads 0.44; that for TCTATTAGTTGATTAGAGCAACCGAAACAGCGGA, 0.404.
CGTACTGGGCCACGAAAGGTCATTGATTCAGTGA: the PBM binding z-score worked out at 4.47.
For GCTAGTTGGTCAGTAAAAGGTCACCCACCGGTCG the value was 3.44.
For CAGCCTAGGTCAGGGCCAGTATAGGAGGAACGTT the value was 0.31.
The sequence TGTCGAAGTTCAAAGGTAACGTAAGTATCCACAC showed a PBM binding z-score of 3.71.
Sequence ACAGACAGGCGAGTGAAGGTAACTCAGCTGGACG registered a PBM binding z-score of -0.451.
For the sequence CCAGACAGGTGAAAGGTAACTCAATCTGGTACGC, the PBM binding z-score is 0.936.
On to ACTAGCAGGCCAAGGGTAACTCAAGATTAGTCCG, for which the PBM binding z-score is -0.166.
For TCTGCTACGTCAACGATGGTCAGCTAATCTGCTA the value was -0.548; for GGAACGAGGGCATTCGAGTTGCTAGCATGGCGAT, 2.71; for CCTTCTGGGCCAAGGTCATTGATCAGTCAAAGCA, 3.17.
The result for TCTCCGAGGACACGAAAGGTCAGAGCTCGACATC reads 3.72; that for CCTACTGGGCCACGAACGGTCATTGATTCAGTGA, -0.227.
The result for TCAGATAGGTAAAAGGTGAAAGTCGGTGTGGTAA reads 0.851; that for AGTCAAAGTTCACTAGGAAACGTAAGATTCAGCT, 3.48.
In turn, ACTAGTTGGTCAGCTGAGGCCACACACAATTCGG had a PBM binding z-score of 0.307.
As to CGTCCAAGATCAAGGTCAGTGAAAGAGACTCGAA, the PBM binding z-score came to 1.62.
The result for ACTTACGGGTCAACGAGGTTATAACACGCGTATA reads 7.9; that for CGTCCATGGTCAGCAGGTCAGTGAAAGCGACGTG, 0.0484; that for TAAATGAGGTTAAAGATCAGGGAACGTGGCGTCG, 2.22.
For TCAAATAGGTAAACAGGTGAAAGTCCGTAAGTTA the value was 1.18; for TCTTGTAGATCTGCAGGTTAAGAAAGCTGGCCAA, 0.239; for CAAACTAGGTCACCGGAAGGTCACAGTCCGCATG, 5.64.
AGAATAAGGTTAAGATCAGGGAAACAGAATACAT gave a PBM binding z-score of 1.14.
The result for CGTCCAGGGTCAGCAGGTCAGTGAAAGCGACGTG reads 4.15; that for TCATATAGGTAAACAGGTGAAATTCCGTAAGTTA, 1.35.
The result for CCTTACGGGCCAAGGTTATAGCACGGGTGGTACG reads -0.139; that for ACTATTAGTTGACTTAGGGCAACCGATACGACGC, 0.152.
As for ATACCAAGGTGATCGTGAGGGCGTTGATACTAAC, the PBM binding z-score was 1.42.
The result for TAGCCTTGGTCATTCAGGGGCCAGTATAGAAAGC reads -0.0829.

The record behind these values is the supplement of paper PMC6555819.
